# Results taken from PubChem BioAssay (NCI).
# Compounds without any hit were thinned out: in the full panel of roughly 83,000, 20% have a hit.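 Values shown are percent growth following 48 h exposure of cells in 96-well plates to a single concentration of compound; below 10 was considered active.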 Unmarked numbers belong to inactive results. Active and inactive are the calls of the source.
# How the values were obtained:
# Assay in all cases: NCI-60 one-dose screen, 48 h (100 = growth as untreated, 0 = no growth, -100 = all killed)
# Details in all cases: 10 µM
# SK-MEL-2 melanoma = system: SK-MEL-2 melanoma
# EKVX NSCLC = system: EKVX NSCLC
# UO-31 renal = system: UO-31 renal
# TK-10 renal = system: TK-10 renal
# ACHN renal = system: ACHN renal
# CAKI-1 renal = system: CAKI-1 renal
# A498 renal = system: A498 renal
# CCRF-CEM leukemia = system: CCRF-CEM leukemia
# MOLT-4 leukemia = system: MOLT-4 leukemia
# RPMI-8226 leukemia = system: RPMI-8226 leukemia
# OVCAR-8 ovarian = system: OVCAR-8 ovarian
# OVCAR-5 ovarian = system: OVCAR-5 ovarian
# OVCAR-4 ovarian = system: OVCAR-4 ovarian
# SK-OV-3 ovarian = system: SK-OV-3 ovarian
# IGROV1 ovarian = system: IGROV1 ovarian
# OVCAR-3 ovarian = system: OVCAR-3 ovarian
# NCI/ADR-RES ovarian = system: NCI/ADR-RES ovarian
# SR leukemia = system: SR leukemia
# HS 578T breast = system: HS 578T breast
Structure (SMILES),growth (SK-MEL-2 melanoma) [%],growth (EKVX NSCLC),growth (UO-31 renal),growth (TK-10 renal) [%],growth (ACHN renal),growth (CAKI-1 renal),growth (A498 renal),growth (CCRF-CEM leukemia),growth (MOLT-4 leukemia),growth (RPMI-8226 leukemia),growth (OVCAR-8 ovarian) [%],growth (OVCAR-5 ovarian) [%],growth (OVCAR-4 ovarian),growth (SK-OV-3 ovarian) [%],growth (IGROV1 ovarian) [%],growth (OVCAR-3 ovarian),growth (NCI/ADR-RES ovarian),growth (SR leukemia),growth (HS 578T breast) [%]
O=C(O)CCCCSCCCCC(=O)O,93.2,106%,92.7%,92,104%,100%,118%,95.8%,93.1%,97.9%,106,122,113%,98.7,97.9,109%,109%,,
O=C1CC[C@@H](C(=O)N[C@H]2CSSC[C@@H](C(=O)NCCc3ccccc3)NC(=O)[C@H](Cc3ccccc3)NC(=O)[C@@H]3CCCN3C(=O)[C@@H]3CCCN3C2=O)N1,94.2,101%,99.1%,86.9,104%,97.3%,91.2%,,85.8%,108%,104,90.4,105%,97.5,,104%,99.8%,94.5%,101
C[C@H](NC(=O)[C@@H]1CSSC[C@@H](NC(=O)Cc2nc3ccccc3cc2O)C(=O)NCC(=O)N1C)c1ccccc1,82.3,99.5%,92%,109,,99.7%,120%,20.1%,-17.2% (active),87.2%,95.2,104,63.6%,88.4,,,101%,-3.15% (active),94.2
O=C(O)CCCN1C(=O)NC2(C1=O)c1ccccc1-c1ccccc12,83.2,98.3%,88.4%,90.1,104%,98.4%,101%,96.5%,101%,99.9%,97.3,101,106%,,101,109%,96.8%,100%,
O=C(O)CNS(=O)(=O)c1ccc(OCCOc2ccc(S(=O)(=O)NCC(=O)O)cc2)cc1,98.5,102%,85.7%,92.7,102%,99.5%,96.4%,,106%,109%,,104,115%,103,106,103%,103%,103%,99.4
CCCCCCCCCCN=C(c1ccc(N(C)C)cc1)c1ccc(N(C)C)cc1,23.3,29.3%,52.8%,55.7,43.3%,35.7%,-9.41% (active),28.1%,24.6%,24.3%,,71.5,59.8%,16.6,,2.1% (active),-3.13% (active),23%,26.7
C=CCc1cc(Nc2c3ccc(Cl)cc3nc3ccc(OC)cc23)cc(CN(CC)CC)c1O,18.5,0.403% (active),5.47% (active),12.7,4.15% (active),7.85% (active),20.6%,5.06% (active),-20.3% (active),-25.7% (active),,47.5,9.26% (active),,25.5,6.47% (active),43.9%,-20.4% (active),
Nc1nsc(C(=O)c2ccc(O)cc2)n1,102,97.9%,79.5%,108,91.1%,92%,115%,,110%,90.7%,91.1,93.6,105%,92.8,,95.2%,103%,99.2%,98.1
COCCOC(=O)NC(=O)Nc1ccc(C(=O)c2ccc(Cl)cc2)cc1,27.6,31.4%,40.3%,53.2,42.7%,32.8%,19.3%,,32.7%,19.2%,40.4,90.7,56.9%,27.2,51.3,6.85% (active),18.9%,,32
COCc1cc2c(cc1Br)OCO2,96.7,102%,84.6%,95.7,,95%,91.2%,71.9%,107%,95.1%,98.8,92.5,111%,95.3,,111%,88.7%,106%,101
CCCC(C)c1ccc(OCCCCCCN2CCNCC2)cc1 (stereo unspecified),79,67.3%,78.7%,85,49.5%,18.2%,50.5%,4.49% (active),-27.6% (active),-9.35% (active),36.8,80.8,62.2%,87,64.7,62.6%,54.3%,,68.1
N#Cc1c2c([nH]c(=O)c1C(N)=O)CCCCC2,98.7,104%,85.2%,95.4,104%,99.3%,89.8%,95%,117%,103%,,97.2,116%,91.6,102,113%,111%,108%,91.4
COc1ccc(-c2n/c(=C\c3c(O)[nH]c4ccccc34)cc3c2=Nc2ccccc2-3)cc1,84.5,72.4%,58.3%,97.5,98.7%,71.6%,56.2%,,2.65% (active),24.7%,20.1,89.1,5.98% (active),93.5,85.6,,5.95% (active),6.48% (active),
c1ccc(CC(NCCNC(Cc2ccccc2)c2ccccc2)c2ccccc2)cc1 (stereo unspecified),69.8,23%,27.3%,61.1,20.6%,7.43% (active),61.8%,10.1%,-13.2% (active),-41.1% (active),22.5,55.2,35.6%,84,36.4,22.9%,38.8%,,73.4
c1ccc(C2CCCCC2)c(OCCCCCN2CCNCC2)c1,82,67.4%,66.6%,83.2,,66.2%,52.4%,27.1%,33.5%,-14.6% (active),83.2,93.8,68.5%,94.9,56.7,76.9%,70%,-32.9% (active),76
O=C1c2cc(Cl)ccc2-c2c(O)cc(Cl)cc21,62.3,72.1%,49.6%,114,66%,90.7%,109%,,47.3%,46.6%,58.4,101,66.4%,94.8,74.4,80%,3.18% (active),,81.5
O=c1[nH]c(=O)n(C2C[C@@H](O)[C@@H](CO)O2)cc1F (stereo partly specified),57.3,70.7%,10.5%,35.5,,31.6%,15.8%,29.1%,32.5%,59.2%,30.2,,39%,43.6,43.1,30.5%,29.6%,25.9%,60.8
O=C(NCCc1nccs1)c1cnc2c(S)cccc2c1,22.6,16.3%,12.9%,38.5,29%,19%,-2.06% (active),15.4%,15.1%,26.2%,29.3,75.2,27.1%,,,5.69% (active),5.32% (active),14.6%,
